Giardia FBPA inh – blocks Giardia fructose-bisphosphate aldolase activity. A8B2U2. purified Giardia FBPA. Potency, µM (highest dose often 59.6 µM), for the others: top-dose activity, negative = inhibition, actives largely listed as inhibitors. 0.71% of 290,000 active. AID 2451; note: potency is the fitted concentration of half-maximal effect; nearly all actives have a fitted effect of over 55% in size
Target sequence (A8B2U2 whole entry, looked up): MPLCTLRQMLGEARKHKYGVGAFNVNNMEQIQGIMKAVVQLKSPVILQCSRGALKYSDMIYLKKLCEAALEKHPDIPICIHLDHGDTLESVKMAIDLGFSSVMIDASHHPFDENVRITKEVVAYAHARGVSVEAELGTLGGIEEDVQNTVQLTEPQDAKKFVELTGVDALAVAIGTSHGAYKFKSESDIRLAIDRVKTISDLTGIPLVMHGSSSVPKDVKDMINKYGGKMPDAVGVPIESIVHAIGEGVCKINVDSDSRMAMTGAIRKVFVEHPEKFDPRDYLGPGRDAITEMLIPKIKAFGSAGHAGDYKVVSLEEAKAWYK
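Giardia FBPA (40 nM reagent) was preincubated 10 min at RT with compound (up to 57.5 uM final), then substrate plus GAPDH/TPI/NAD/arsenate coupling system with diaphorase/resazurin was added; resorufin fluorescence (525/598 nm) was read after 20 min.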
Lassa entry inh – Lassa virus entry inhibition; 1.2% of 300,000 active; Potency, µM (doses to about 37.9 µM), inactives show at the highest dose activity change, negative = inhibition, actives largely listed as inhibitors; Lassa virus pseudotype entry inhibition, cell reporter; calls by dose curve; tested in HEK293 cells; note: potency is the fitted concentration of half-maximal effect; nearly all actives have a fitted effect of over 50% in size
FMDV inh – foot and mouth disease virus antiviral activity; Potency, µM (series often up to 57.9 µM), for inactives: at the highest dose activity change, negative = inhibition, actives largely listed as inhibitors; AID 1159524; FMDV antiviral cell-based qHTS; 1.2% of 410,000 active; calls by dose curve; tested in HEK293T cells; note: read-out not given here; potency is the fitted concentration of half-maximal effect; nearly all actives have a fitted effect of over 45% in size
HCV inhibitor – blocks hepatitis C virus | Huh7.5.1 HCVcc-Cre infection, luciferase reporter, 44 h | Potency, µM (top dose mostly 41.8 µM), without a hit: at the top dose activity change, negative = inhibition, hits mostly inhibitors | 3.4% of 340,000 active | AID 651820; note: potency is the fitted concentration of half-maximal effect
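Seed cells (1,000/well) for 4 h; treat with compound and infect with HCVcc-Cre, moi about 0.5. Incubate 44 h, then detect luciferase activity.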
Marburg entry inh – Marburg virus entry inhibition; Marburg virus pseudotyped entry inhibition, cell reporter; Potency, µM (doses to about 37.8 µM), inactives show at the highest dose activity change, negative = inhibition, hits mostly inhibitors; 1.8% of 300,000 active; AID 540276; calls by dose curve; tested in HEK293 cells; note: potency is the fitted concentration of half-maximal effect
HCMV inh – inhibitors of human cytomegalovirus; HFF cells, HCMV-luciferase reporter, 72 h; stronger effect = lower value; activity change, negative = inhibition, % at 57.5 µM; 4.5% of 410,000 active; in the data active = activity change below about -60%; inconclusive = no clear call, values can overlap the other calls; inactive = above about -39%
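Steps: HFFs plated, 16 h 37C; compounds added; HCMV-luciferase added to MOI 1 PFU/cell; 72 h 37C; OneGlo reagent, 5 min room temperature; luminescence read, normalized to controls.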
Active calls of the source: *; ? = inconclusive; / = not tested or not shown; [ ] = remark or other dose. An excerpt weighted towards active compounds, which were near 8.3% of everything screened. Unless noted, calls come from the whole dose curve; as a rule, active = well fitted curve in the direction sought with a large enough effect; inconclusive = small, poorly fitted or top-dose-only effect, or another doubt; inactive = no such curve, though single readings can be large; an effect the other way counts as inactive or inconclusive. % is set by controls: 0 for no effect and ±100 for the full control effect.

SMILES	Giardia FBPA inh	Lassa entry inh	FMDV inh	HCV inhibitor	Marburg entry inh	HCMV inh
COc1ccc(-c2c(C)nn3c(NC4CCCC4)cc(C)nc23)cc1OC	1.1%	/	?	10µM*	/	?
Cc1cc(C)cc(-n2ncc3c2CCCC3NC(=O)c2cc(C)n(C)n2)c1 (stereo unspecified)	3.1%	/	-9.1%	?	/	-36.4
Nc1nc(N)c2[nH]cnc2n1	/	/	-16.9%	6.31µM*	/	/
CCC[C@H]1[C@@H](NS(=O)(=O)c2ccc([N+](=O)[O-])cc2[N+](=O)[O-])CC[C@@]23CCCN2C(=O)CCC[C@@H]13	/	/	/	/	/	-20.6
COc1ccc(CCNc2nc3cc(OC)c(OC)cc3c3nc(-c4ccccc4)nn23)cc1OC	/	/	4.47µM*	/	11.7%[46.1 µM]	-14.0
CCCc1nn2c(=O)cc(COC(=O)c3ccc(NC(=O)COc4ccccc4F)cc3)nc2s1	/	4.2%[46.1 µM]	-7.3%	/	/	-32.7
CCN(CC)S(=O)(=O)c1ccc(Cl)c(C(=O)Nc2nnc(C)s2)c1	5.3%	?	-21.5%	22.4µM*	-4.6%	0.8
Cc1cc(C)c2c(n1)SCCN2C(=O)Nc1ccc(C(=O)Nc2cc(Cl)ccc2C)cc1	/	-0.6%[46.1 µM]	-9.9%	/	/	?
COCCCN(C(C)=O)c1nc(-c2ccc(OC)cc2)cs1	-0.7%	10.3µM*	-8.4%	?	?	83.9
O=S(=O)(Nc1ccc(C(F)(F)F)cc1)c1ccc2c(c1)OCCO2	/	-15.0%[46.1 µM]	28.2%	/	0.3%[46.1 µM]	-17.3
O=C(c1ccncc1)N1CCC2(CC1)CN(c1ccccc1)C2	-18.8%	/	-19.3%	/	/	/
Cc1ccc(C(=O)Nc2cccc(-c3nc(CNC(=O)c4cccc(C)c4C)c(C)o3)c2)s1	/	/	-25.4%	/	/	/
CCCCc1cc(=O)oc2cc(C)c3c(C)coc3c12	/	-2.0%[46.1 µM]	-16.9%	/	?	-26.2
CC(O)CCCCCCC/C=C/C=C/C(N)=O (stereo unspecified)	2.3%[12.9 µM]	/	/	/	/	/
O=C(NCc1ccccc1)c1onc(CSc2ccccc2)c1C(=O)NCC1CC1	-10.8%	/	-20.7%	10µM*	/	-11.7
COc1ccc(N2CCN(S(=O)(=O)c3ccc(-c4cnc(C5CC5)o4)cc3)CC2)cc1	/	?	0.0%	-5.3%	/	-17.8
c1ccc2c(c1)C(=NCC1CCCO1)NC2=NCC1CCCO1 (stereo unspecified)	-2.5%	-10.4%	/	2.6%	-0.8%	-5.7
Cn1c(-c2cccc(OCc3ccccc3)c2)nc2c1c(=O)[nH]c(=O)n2Cc1ccccc1	-1.4%	?	35.5µM*	2.9%	-8.1%	-15.0
CCOC(=O)N1CCN(Cc2ccc3c(c2)CN(C(=O)c2cc(-c4ccccc4)no2)CCO3)CC1	/	/	25.1µM*	/	/	/
CCS(=O)(=O)c1nc2ccccc2n1CC(=O)Nc1ccccc1C(=O)OC	/	0.8%[46.1 µM]	-25.8%	/	2.2%[46.1 µM]	1.1
COCC(=O)Nc1c(C(=O)Nc2ccc3c(c2)OCCO3)oc2ccccc12	-16.9%	?	0.0%	?	11.2µM*	55.6
O=S(=O)(c1ccc(O)cc1)c1ccc(O)cc1	2.1%	/	0.9%	0.0%	/	-14.3
CC(C)(C)N=C1NC(=NC(C)(C)C)c2ccccc21	-0.9%	?	-13.0%	?	14.6µM*	-62.6*
COc1ccc(NC(=O)N2c3ccc(OC)cc3C(C)=CC2(C)C)cc1	11.2µM*	3.4%	-7.0%	7.6%	-2.0%	-27.9
Cc1ccc(NC(=O)CSc2nc(N)c3c4c(sc3n2)CSC(C)(C)C4)cc1	-5.9%	20.6µM*	?	11.2µM*	?	32.7
SMILES	Giardia FBPA inh	Lassa entry inh	FMDV inh	HCV inhibitor	Marburg entry inh	HCMV inh
NC(=O)c1ccccc1N/C=C/C(=O)c1ccc(Cl)cc1Cl	1.9%	?	-76.8%	-2.7%	5.62µM*	43.4
COc1ccc(-c2nc3c(c4c2C[C@H](c2ccccc2)OC4)CN(C(=O)c2cc(I)ccc2F)CC3)c(C)c1	6.7%[12.9 µM]	/	/	/	-0.2%[14.2 µM]	/
C[C@H](N)[C@H](O)c1ccc(O)c(O)c1	7.06µM*	/	/	/	/	/
COc1ccc(C(=O)C2CCN(C(=O)c3ccc(OC)cc3)CC2)cc1	7.2%	?	-1.7%	7.94µM*	?	?
c1ccc(-c2c[n+]3c(n2-c2ccccc2)CCC3)cc1	5.1%	/	?	?	/	-37.1
CCOC(=O)N1CCN(C(=O)c2ccc3nc4ccc(Cl)cc4c(=O)n3c2)CC1	-0.7%	?	1.0%	-24.8%	?	-97.2*
CC(C)C(=O)NC(c1ccccc1)c1cc([N+](=O)[O-])c2cccnc2c1O (stereo unspecified)	?	?	0.0%	?	?	-1.0
Cc1ccccc1-n1c(=O)n(Cc2ccccc2)c(=O)c2[nH]cnc21	-9.1%	12.6µM*	-15.9%	-7.7%	?	46.3
CCc1ccc(CN2CCN(Cc3ccc(SC)cc3)CC2)cc1	17.7µM*	?	?	10µM*	?	?
CCOC(=O)N1CCN(Cc2cc(Cl)c3cccnc3c2O)CC1	?	?	-24.1%	3.98µM*	?	-92.1*
Cc1c(C(=O)N(CCO)C(C)C)cnn1-c1ncc2c(n1)-c1ccccc1CCC2	/	/	8.7%	/	/	/
Cc1ccc(NC(=O)C2CCN(S(=O)(=O)c3ccc4[nH]c(=O)ccc4c3)CC2)cc1C	/	5.9%[46.1 µM]	-15.0%	/	/	70.2
CCCOc1ccc(CNC(=O)Cn2c(=O)oc3ccccc32)cc1	4.5%	/	-16.9%	?	-2.8%[46.1 µM]	5.8
CCOc1ccc(-n2c(-c3ccc(Br)cc3)cc3c2CC(C)(C)CC3=O)cc1	/	?	?	/	-1.6%[46.1 µM]	-20.9
CCCCc1cc2c(cn1)=C(OC(=O)C1CCCC1)C(C)(OC(=O)CC)C(=O)C=2 (stereo unspecified)	0.8%[12.9 µM]	/	/	/	?	/
CCC(Sc1nnc(C)n2c1cc1sccc12)C(=O)Nc1ccccc1F (stereo unspecified)	/	-9.6%[46.1 µM]	-26.8%	/	/	-64.3*
Cc1ccc(NC(=O)CC2Oc3ccccc3NC2=O)cc1C (stereo unspecified)	/	/	7.6%	/	2.9%[46.1 µM]	174.7
C[C@]12CC[C@@H]3c4ccc(O)cc4C[C@@H](CCCCCCCCCS(=O)CCCC(F)(F)C(F)(F)F)[C@H]3[C@@H]1CC[C@@H]2O (stereo partly specified)	/	3.26µM*	/	/	?	/
CC1(C)[C@H]2CC[C@]1(C)[C@H](NC(=O)CCN1CCCCC1)C2	/	/	/	/	-18.7%	/
N/C(Cc1ccc([N+](=O)[O-])cc1)=N\OC(=O)c1ccc([N+](=O)[O-])cc1	-6.4%	-0.8%	3.8%	?	5.4%	-7.3
CCCCNC(=O)C1=CC(c2ccc3c(c2)OCO3)=NS(=O)(=O)N1C	/	13.2%[46.1 µM]	40.7%	/	23.3%[46.1 µM]	0.5
CCOC(=O)N1CC(C)N(CC(O)CN2CCOCC2)CC1C (stereo unspecified)	/	7.2%[46.1 µM]	0.4%	4.0%	4.3%[46.1 µM]	-88.2*
COc1ccc(Nc2nnc(-c3ccccc3)c3ccccc23)cc1C(=O)N1CCCCC1	1.4%	-12.8%[46.1 µM]	-29.5%	-1.9%	?	-9.8
O=C(Nc1ccncc1)c1cc(S(=O)(=O)N2CCCC2)ccc1Cl	/	/	?	?	/	21.2
O=C(c1ccc([N+](=O)[O-])cc1)N1CCOC12CCN(c1ncc(C(F)(F)F)cc1Cl)CC2	-3.8%	-2.3%	?	6.6%	-3.4%	11.8

Source: PubChem BioAssay (National Center for Advancing Translational Sciences (NCATS))
